# Data taken from PubChem BioAssay (EPA / NIEHS).
# The source made the active and inactive calls. Rule for the calls: active = hit-call score of the fitted dose curve at least 0.9, where 1 is the maximum; inconclusive = response in the unintended direction; inactive = score below 0.9.
# Assay: Tanguay_ZF_120hpf_MORT_legacy: (Legacy) Oregon State University Tanguay Lab 120 Hour Post-fertilization zebrafish Assay for Mortality (AID 2283633)
# Protocol: Tanguay_ZF_120hpf_legacy is a whole embryo, multiplexed endpoint assay using zebrafish larvae exposed for 120 hours post fertilization on a 96-well plate.Tanguay_ZF_120hpf_MORT_legacy is one of one assay component(s) measured or calculated from the Tanguay_ZF_120hpf_legacy assay. It is designed to make measurements of embryonic mortality as detected with brightfield microscopy of developing zebrafish embryos.Data from the assay component Tanguay_ZF_120hpf_MORT_legacy was analyzed into 1 assay endpoints. This assay endpoint, Tanguay_ZF_120hpf_MORT_legacy, was analyzed in the positive analysis fitting direction relative to DMSO as the negative control and baseline of activity. Using a type of viability reporter, gain-of-signal activity can be used to understand changes in developmentals as they relate to the whole embryo. To generalize the intended target to other relatable targets, this assay endpoint is annotated to the embryonic mortality intended target family, where the subfamily is embryonic mortality.
# Zebrafish husbandry: Tropical 5D wild-type adult zebrafish were housed in at an approximate density of 1000 per 100 gallon tank at the Sinnhuber Aquatic Research Laboratory, Oregon State University, Corvallis, OR. Each tank was kept at standard laboratory conditions of 28C on a 14-h light/10-h dark photoperiod in fish water consisting of reverse osmosis water supplemented with a commercially available salt (Instant Ocean). Spawning funnels were placed into the tanks the night prior, and embryos were collected and staged. To increase bioavailability, the chorion was enzymatically removed using pronase (63.6mg/ml, >/= 3.5U/mg, Sigma-Aldrich: P5147) at 4 hours post fertilization (hpf) using a custom automated dechorionator.Chemical exposures: Six hpf dechorionated embryos were placed 1 embryo per well in a 96-well plate prefilled with 90 ul of EM using automated embryo placement systems (AEPS). Ten microliters of each row of dilution plate 2 was added to 2 exposure plates. The final DMSO concentration used was 0.64% (vol/vol). Thirty-two embryos were also exposed to 5uM trimethyltin chloride (positive control). Plates were sealed to prevent evaporation and foil covered to reduce light exposure and kept in a 28C incubator. Embryos were statically exposed until 120 hpf. At 24 hpf, embryos were assessed for photomotor response using a custom photomotor response analysis tool (PRAT) and for developmental toxicity endpoints (MO24: mortality at 24 hpf, DP: developmental progression, SM: spontaneous movement, and NC: notochord distortion). At 120 hpf, locomotor activity was measured using Viewpoint Zebralab and assessed for 18 endpoints. Zebrafish acquisition and analysis program (ZAAP), a custom program designed to inventory, acquire, and manage zebrafish data, was used to collect developmental endpoints as either present or absent (i.e., binary responses were recorded). If mortality occurred for an embryo (at either 24 or 120 hpf), the non-mortality endpoints were not measured.
Structure (SMILES),outcome,AC50
Nc1ccc(S(=O)(=O)c2ccc(N)cc2)cc1,inactive,–
CCNc1cccc(C)c1,inactive,–
CCCCN(CCCC)CCCC,inactive,–
C=CCc1ccc(O)c(OC)c1,inactive,–
Cc1ccc2ncccc2c1,inactive,–
CC=Cc1ccc(O)c(OC)c1,inactive,–
CCCCCCCCCCCCCO,inactive,–
CCCCOC(=O)CCCCCCCCC(=O)OCCCC,inactive,–
Oc1ccc2ccccc2c1N=Nc1ccccc1,inactive,–
CC(=O)Oc1ccccc1C(=O)O,inactive,–
Nc1ccc2c(c1)C(=O)c1ccccc1C2=O,inactive,–
COc1cc(-c2nc(NC(=O)c3cc4cc(C)cc(C)c4n3CC(=O)O)sc2CCC2CCCCC2)c(OC)cc1Cl,inactive,–
O=c1[nH]cc(F)c(=O)[nH]1,inactive,–
O=C(OCCCCCOC(=O)c1ccccc1)c1ccccc1,inactive,–
OC[C@@H](O)[C@@H](O)[C@H](O)[C@H](O)CO,inactive,–
NCCO,inactive,–
NS(=O)(=O)c1cc2c(cc1Cl)NCNS2(=O)=O,inactive,–
O=C(O)CCCCC(=O)O,inactive,–
Cc1nc(-c2ccc3c(c2)CCN(CCC2CCC(NC(=O)/C=C/c4ccc(F)cc4)CC2)CC3)no1 (stereo not given),inactive,–
CC1(C)NC(=O)NC1=O,inactive,–

Structure (SMILES),outcome,AC50
CCc1c(C(=O)NN2CCCCC2)nn(-c2ccc(Cl)cc2Cl)c1-c1ccc(Br)cc1,inactive,–
C1CCC(SSC2CCCCC2)CC1,inactive,–
CC(C)(C)c1cc(O)c(C(C)(C)C)cc1O,–,11 µM (active)
Cc1ccc(C)c(O)c1C,inactive,–
Cc1ccc(Cl)cc1,inactive,–
COc1ccc(S(=O)(=O)N2C(=O)[C@@](c3ccccc3OC)(N3C[C@H](O)C[C@H]3C(=O)N(C)C)c3cc(Cl)ccc32)c(OC)c1,inactive,–
O=[N+]([O-])C(CO)(CO)CO,inactive,–
Nc1ccccc1N,inactive,–
CN1CCCC1=O,inactive,–
CN1CCN(Cc2cc(-c3ccc4[nH]c(=O)oc4c3)co2)[C@@H](c2ccc(F)cc2)C1,inactive,–
CCCCCCCCCCCCCCCC,inactive,–
Cc1cc(=O)[nH]c(=S)[nH]1,inactive,–
NC(=O)Cn1c(=O)cc(CCN2CCN(c3nccc4sccc34)CC2)c2ccc(F)cc21,inactive,–
Cc1cc(NC(=O)C(=O)O)cc(C)c1Oc1ccc(O)c2c1CCC2,inactive,–
Cc1cccc(C)c1O,inactive,–
CCCCCCC(=O)OCC,inactive,–
CCCCC(CC)COC(=O)CC(C(=O)OCC(CC)CCCC)S(=O)(=O)O (stereo not given),inactive,–
Cc1ccccc1Cl,inactive,–
C=CCOC(=O)c1ccccc1C(=O)OCC=C,–,13.9 µM (active)
CCOC(=O)C(C)(C)Oc1ccc(Cl)cc1,inactive,–
